From PubChem BioAssay (EPA / NIEHS)
Calls of active or inactive are those of the source. Rule for the calls: active = hit-call score of the fitted dose curve at least 0.9, where 1 is the maximum; inactive = score below 0.9.

Experiment: BSK_hDFCGF_SRB: Viability Assessment in the BioMAP Diversity Plus: hDFCGF Assay (AID 2283061);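 note: cells exposed to compound for 24 h before the read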
Settings: primary human foreskin fibroblasts
Experimental: BSK_hDFCGF is a cell-based, multiplexed-readout assay that uses foreskin fibroblast, a human skin primary cell, with measurements taken at 24 hours after chemical dosing in a 96-well plate.BSK_hDFCGF_SRB is an assay component measured in the BSK_hDFCGF assay. It measures 0.1% sulforhodamine related to cell death using Sulforhodamine staining technology.Data from the assay component BSK_hDFCGF_SRB was analyzed into 1 assay endpoint. This assay endpoint, BSK_hDFCGF_SRB, was analyzed with bidirectional fitting relative to DMSO as the negative control and baseline of activity. Using a type of viability reporter, gain or loss-of-signal activity can be used to understand changes in the signaling. Furthermore, this assay endpoint can be referred to as a primary readout, because this assay has produced multiple assay endpoints where this one serves a signaling function. To generalize the intended target to other relatable targets, this assay endpoint is annotated to the cell morphology intended target family, where the subfamily is cell conformation.
The levels of cell surface (or secreted, indicated by the prefix "s") biomarker endpoints were measured by ELISA. Overt cytotoxicity to cells in confluent adherent cultures (all systems other than the BT system) was assessed by measuring total protein levels using sulforhodamine B (SRB) staining in parallel cultures at the time of biomarker measurements, indicated as SRB endpoints. For proliferation assays for adherent cell types, individual cell types are cultured at sub-confluence and relative cell numbers quantified by SRB staining at time points optimized for each system (48 h: 3C and CASM3C systems; 72 h: BT and HDF3CGF systems; 96 h: SAg system). SRB was performed by staining cells with 0.1% SRB after fixation with 10% TCA and reading wells at 560 nm.Viability and proliferation of PBMC (T cells) was quantified by Alamar Blue reduction for the SAg and BT systems. For PBMC viability (referred to as PBMC Cytotoxicity within the assay endpoint names), cells were plated (75,000/well in a 96-well plate) and then chemical samples added for 1 h before addition of activators, SEB and TSST-1 (20 ng/mL final concentration each). Cells were incubated for 90 h. Then, Alamar Blue (20 uL/well) (Invitrogen, Cat DAL1100) was added for 6 h, and the plates were read with a fluorescence microplate reader at 546/580 nm (excitation/emission). For PBMC proliferation, cells were plated and activated as above but incubated for only 16 h prior to addition of Alamar Blue. Plates were read after 6 h.
With `C=CCOC(=O)c1ccccc1C(=O)OCC=C` the outcome was “inactive”. For `NS(=O)(=O)c1cc2c(cc1Cl)NCNS2(=O)=O`, the outcome was “inactive”. In the case of `CCOc1ccc2c(c1)C(C)=CC(C)(C)N2`, the outcome is reported as “inactive”. In the case of `COC(=O)c1ccc(O)cc1`, the outcome is reported as “inactive”. With `COc1ccc(S(=O)(=O)N2C(=O)[C@@](c3ccccc3OC)(N3C[C@H](O)C[C@H]3C(=O)N(C)C)c3cc(Cl)ccc32)c(OC)c1` the AC50 was 26.5 µM (active). With `C[C@]12C=CC(=O)C=C1CC[C@@H]1[C@@H]2C(=O)C[C@@]2(C)[C@H]1CC[C@]2(O)C(=O)CO` the outcome was “inactive”. In the case of `CC(=O)OC/C=C(\C)CCC=C(C)C`, the outcome is reported as “inactive”. For `Cc1ccc(N(C)C)cc1`, the outcome was “inactive”. In the case of `CCCCCCOCCO`, the outcome is reported as “inactive”. In the case of `CCNc1cccc(C)c1`, the outcome is reported as “inactive”. For `CCc1c(C(=O)NN2CCCCC2)nn(-c2ccc(Cl)cc2Cl)c1-c1ccc(Br)cc1`, the AC50 was 2.85 µM (active). With `NCCO` the outcome was “inactive”. With `Nc1ccccc1N` the outcome was “inactive”. For `CCCCCCCCCCCCCCCCCC(=O)O`, the outcome was “inactive”. With `CCCCc1ccc2c(n1)[C@@H](c1ccc(OC)cc1C[C@H](C)C(=O)O)[C@H](C(=O)O)[C@H]2c1ccc2c(c1)OCO2` the outcome was “inactive”. For `CCCCCCCCCCC`, the outcome was “inactive”. With `CCCc1cc(=O)[nH]c(=S)[nH]1` the outcome was “inactive”. With `CCCCCCC(=O)OCC` the outcome was “inactive”. With `CN1CCCC1=O` the outcome was “inactive”. In the case of `COCCOC[C@H](CC1(C(=O)NC2CCC(C(=O)O)CC2)CCCC1)C(=O)Oc1ccc2c(c1)CCC2` (stereo not given in full), the outcome is reported as “inactive”. With `OC[C@@H](O)[C@@H](O)[C@H](O)[C@H](O)CO` the outcome was “inactive”. For `CCCCCCCCCCCCCCCC`, the outcome was “inactive”. For `O=C(O)CCCCC(=O)O`, the outcome was “inactive”. With `Cc1cc(NC(=O)C(=O)O)cc(C)c1Oc1ccc(O)c2c1CCC2` the outcome was “inactive”. In the case of `CC(C)(C)c1cc(O)c(C(C)(C)C)cc1O`, the outcome is reported as “inactive”. For `COc1cc(S(=O)(=O)O)c(C)cc1N=Nc1c(O)ccc2cc(S(=O)(=O)O)ccc12`, the outcome was “inactive”. For `Nc1ccc(S(=O)(=O)c2ccc(N)cc2)cc1`, the outcome was “inactive”. In the case of `Cc1ccccc1Cl`, the outcome is reported as “inactive”. With `CN[C@H]1CC[C@@H](c2ccc(Cl)c(Cl)c2)c2ccc(S(N)(=O)=O)cc21` the AC50 was 28.1 µM (active). With `CNCc1cc(F)ccc1Oc1ccc(Cl)c(Cl)c1` the outcome was “inactive”. With `COc1ccc(C)cc1N` the outcome was “inactive”. In the case of `Cc1cccc(Nc2cc(Cl)nc(SCC(=O)O)n2)c1C`, the outcome is reported as “inactive”. With `O=[N+]([O-])C(CO)(CO)CO` the outcome was “inactive”. For `CCCCCCCCCCCC(=O)OC`, the outcome was “inactive”. In the case of `Oc1ccc2c(c1)OC[C@@H](N1CCC(O)(c3ccc(F)cc3)CC1)[C@H]2O`, the outcome is reported as “inactive”. With `Cc1ccc(C)c(O)c1C` the outcome was “inactive”. For `Oc1ccc2ccccc2c1N=Nc1ccccc1`, the outcome was “inactive”. With `Cc1nc(C)nc(N2C[C@@H](C)N(c3ccnc([C@@H](C)O)n3)[C@@H](C)C2)n1` the outcome was “inactive”. With `CC=Cc1ccc(O)c(OC)c1` the outcome was “inactive”. In the case of `NC(=O)Cn1c(=O)cc(CCN2CCN(c3nccc4sccc34)CC2)c2ccc(F)cc21`, the outcome is reported as “inactive”.
